How the values were obtained:
Test in all cases: pooled miR-30 sensor sort-seq; sequence = guide strand
Conditions in all cases: shRNA
[1] = target: PRKAR1B
[2] = target: PRB2
[3] = target: PREB
[4] = target: PRDM11
[5] = target: PRPS2
[6] = target: PRSS27
[7] = target: PSKH2
[8] = target: PTBP2
[9] = target: PYROXD1
[10] = target: RAB3GAP2
[11] = target: RAB11A
[12] = target: RAB28
[13] = target: RAB3D
[14] = target: RABGEF1

TGCTGTATAACAGTCTCCCCAG
sensor-assay potency score (higher = more potent) [1]: -0.318

TTGTTGTCTCCTTGTGGGGGTG
sensor-assay potency score (higher = more potent) [2]: -1.06

TTGCACTGTGAAGAGTCGCAGG
sensor-assay potency score (higher = more potent) [3]: -0.529

TTCCTCTTGAGGATCTCAGAGC
sensor-assay potency score (higher = more potent) [1]: -0.844

TTCTTCTTCTTAGCTTGGGGGT
sensor-assay potency score (higher = more potent) [4]: -0.763

TATATTCTGCACACCATGGGTC
sensor-assay potency score (higher = more potent) [4]: 0.141

TTGTGGGGAATTTGCACTGTGA
sensor-assay potency score (higher = more potent) [3]: -0.563

TTCTGGGTTATCCAGAACCTGC
sensor-assay potency score (higher = more potent) [4]: -1.79

TTGAACTCCAGAACCTTCTCCA
sensor-assay potency score (higher = more potent) [3]: 0.863

TCATCCAAACCAACTTACCTGC
sensor-assay potency score (higher = more potent) [4]: -0.593

TTGCTGTATAACAGTCTCCCCA
sensor-assay potency score (higher = more potent) [1]: -0.886

TTGTCGTTAATTTCCCCGCAGC
sensor-assay potency score (higher = more potent) [5]: -0.905

TTAGCATATACAAAGATCTGAT
sensor-assay potency score (higher = more potent) [5]: -0.612

TGCAGTTTGGGGATGATCCGAT
sensor-assay potency score (higher = more potent) [6]: 0.0447

TTACAAATGAGTCTGGTGGGGC
sensor-assay potency score (higher = more potent) [6]: -0.115

TTGTCTATAAAGTCCTTCGCCA
sensor-assay potency score (higher = more potent) [7]: -0.69

TTACCATGTAAACTTGATCCTC
sensor-assay potency score (higher = more potent) [7]: -0.301

TTTAGTTCTTTGTGATTCGAGT
sensor-assay potency score (higher = more potent) [8]: -0.551

TTAATTCATGATCTGAACCTAA
sensor-assay potency score (higher = more potent) [9]: -0.379

TGATTGTTCTTCAACATCGAAT
sensor-assay potency score (higher = more potent) [9]: -0.94

TTACAGGCAACACACCATCTTT
sensor-assay potency score (higher = more potent) [10]: -1.36

TTTGCTGTGAAGCAGAGTCTGA
sensor-assay potency score (higher = more potent) [10]: -0.886

TTGTCTGAAAAGCAGCTTCTAC
sensor-assay potency score (higher = more potent) [11]: -1.05

ATTTGTAATATCATATACCAAG
sensor-assay potency score (higher = more potent) [12]: -1.51

TTGATGTTCTCCTTGGCACTGG
sensor-assay potency score (higher = more potent) [13]: -0.145

TTATTTACTAGTTTAGCTGTTG
sensor-assay potency score (higher = more potent) [10]: 0.0265

TATCAGTAGCAGTTTGAACATA
sensor-assay potency score (higher = more potent) [13]: -1.09

TTCACATTGATGTTCTCCTTGG
sensor-assay potency score (higher = more potent) [13]: -0.53

TTCTGTGGGATCTTTGACCTTT
sensor-assay potency score (higher = more potent) [10]: 0.671

TTCAGTGTTTTGAAGGTCCTGG
sensor-assay potency score (higher = more potent) [10]: -0.334

TTGACCTTGAAATCGATGCCCA
sensor-assay potency score (higher = more potent) [13]: -0.115

TTTCAGAGTCAATAGCTGCTAA
sensor-assay potency score (higher = more potent) [14]: -0.257

TTATACATTTGCTTGACGCCTA
sensor-assay potency score (higher = more potent) [14]: 0.54

TAGTTAAGGAGGTCTTCCCGGA
sensor-assay potency score (higher = more potent) [12]: -0.69

TTCAAGTGTTCTATTGACCTAA
sensor-assay potency score (higher = more potent) [10]: 0.6

TTAATTGACTGACAGACTCATA
sensor-assay potency score (higher = more potent) [10]: -0.923

TTTGTTTGTACTGTTTCCCAAA
sensor-assay potency score (higher = more potent) [12]: -0.914

TTGGAATCCAGAAAGTTCGTGG
sensor-assay potency score (higher = more potent) [13]: 0.567

TTTCTTTTCTTCAAACTTGGAG
sensor-assay potency score (higher = more potent) [14]: -0.131

TTATTGTTCGCATATGCTCCAA
sensor-assay potency score (higher = more potent) [12]: -0.667

TAAAACACAATCTTGGAGCCAG
sensor-assay potency score (higher = more potent) [10]: 0.291

TTTGATAATTTGTAATATCATA
sensor-assay potency score (higher = more potent) [12]: -1.64

TTCACTGTGGTAACCTTGCGGG
sensor-assay potency score (higher = more potent) [14]: -0.0581

TTCTGATCTGCTGCATCCCGTG
sensor-assay potency score (higher = more potent) [13]: -1.02

TAGCAGTTTGAACATATAGTCG
sensor-assay potency score (higher = more potent) [13]: -0.969

TTGACTGACAGACTCATAGAGT
sensor-assay potency score (higher = more potent) [10]: -0.525

TATGAGACAATCCTCCAGCTGT
sensor-assay potency score (higher = more potent) [10]: -0.612

TATTGTTCGCATATGCTCCAAA
sensor-assay potency score (higher = more potent) [12]: -0.803

TAAGCTAGAAGGCACCACGGAT
sensor-assay potency score (higher = more potent) [13]: -0.984

TAACAGTCCTTGACATAGGTTC
sensor-assay potency score (higher = more potent) [12]: -0.143

TTAACAGTCCTTGACATAGGTT
sensor-assay potency score (higher = more potent) [12]: -0.695

TTGGCTTCATTCATGATCCTTT
sensor-assay potency score (higher = more potent) [14]: 0.202

TGAACCATCTTCCACCAGCTTG
sensor-assay potency score (higher = more potent) [13]: -1.09

TTTATTCCACTGAACAACGTAC
sensor-assay potency score (higher = more potent) [10]: -0.27

TTGAACATATAGTCGAAGTTCT
sensor-assay potency score (higher = more potent) [13]: 0.33

TATAGTCGAAGTTCTGATCTGC
sensor-assay potency score (higher = more potent) [13]: 0.851

TTGCTGCCTGAGCTGGAGCTGG
sensor-assay potency score (higher = more potent) [13]: -1.52

TATTTATCCAACATTTTGCCTC
sensor-assay potency score (higher = more potent) [12]: -0.421

TTATCCAACATTTTGCCTCCTA
sensor-assay potency score (higher = more potent) [12]: 0.54

TTGAAGGGTAACATTCAAGTTT
sensor-assay potency score (higher = more potent) [12]: -0.65

Reference: the OligoGym collection
